Data as given in PubChem BioAssay (NCATS).
Inconclusive results are not listed. A number with no mark means an inactive call. Calls of active or inactive are those of the source. Calls come from the whole dose curve. Bridge positions count the residues as written; N and C are the ends. Square brackets hold non-standard residues; d marks the D form. Peptide text beside a SMILES is read from it. Orn = NCCC[CH](N)C(=O)O; Mpa = O=C(O)CCS

Assay: Primary qHTS for inhibitors of SARS-S pseudo-typed particle cell entry (AID 1479145); note: nearly all actives have a fitted effect of over 45% in size
Settings: SARS-S pseudotyped particle cell entry, luciferase reporter; series mostly up to 57.1 µM; activity change, negative = inhibition: at the top concentration
% is set by controls: 0 for no effect and ±100 for the full control effect.

SMILES | activity change, negative = inhibition | outcome
N#Cc1cc(-c2n[nH]c(-c3ccncc3)n2)ccn1 | -15.8% | 
CC(C)OC(=O)CCC/C=C\C[C@@H]1[C@@H](CC[C@@H](O)CCc2ccccc2)[C@H](O)C[C@@H]1O | -26.3% [at 11.4 µM] | 
Cn1nnnc1SCC1=C(C(=O)O)N2C(=O)[C@H](NC(=O)C(O)c3ccccc3)C2SC1 (stereo not given in full) | 2.5% | 
C[N+]1(C)C2CC[C@H]1CC(OC(=O)C(O)c1ccccc1)C2 (stereo not given in full) | -14.4% | 
COC(=O)N[C@H](C(=O)N1CCC[C@H]1C(=O)Nc1ccc([C@@H]2CC[C@@H](c3ccc(NC(=O)[C@@H]4CCCN4C(=O)[C@@H](NC(=O)OC)C(C)C)cc3)N2c2ccc(C(C)(C)C)cc2)cc1)C(C)C |  | inactive
C=CC[N@@+]12CC[C@]34c5ccccc5N5/C=C6\C7N(/C=C(\C53)[C@@H](C[C@@H]41)/C(=C/CO)C2)c1ccccc1[C@@]71CC[N@@+]2(CC=C)C/C(=C\CO)[C@@H]6C[C@@H]12 (stereo not given in full) | -25.2% | 
CNC(=O)c1c(I)c(C(=O)NCC(=O)Nc2c(I)c(C(=O)O)c(I)c(C(=O)NCCO)c2I)c(I)c(N(C)C(C)=O)c1I |  | inactive
C=C1CCN([C@H](C)[C@](O)(Cn2cncn2)c2ccc(F)cc2F)CC1 | -10.2% | 
O=C(OC1C[C@@H]2CC3C[C@@H](C1)N2CC3=O)c1c[nH]c2ccccc12 (stereo not given in full) | 2.39% | 
O=C(Cn1c(=O)sc2ccc(Cl)cc21)N1CCN(CCO)CC1 | -28% | 
CC(C)[C@H]1CC[C@H](C)C[C@H]1O | -14.1% | 
CCCCCCCCCCCCCCCCOc1nc2ccc(C)cc2c(=O)o1 |  | inactive
CC(C)(CO)C(O)C(=O)NCCCC(=O)O (stereo not given) |  | inactive
CC1=C(C(=O)OCCN(Cc2ccccc2)c2ccccc2)C(c2cccc([N+](=O)[O-])c2)C(P2(=O)OCC(C)(C)CO2)=C(C)N1 (stereo not given) |  | inactive
CN(C)CC(c1ccc(O)cc1)C1(O)CCCCC1 (stereo not given) | -29.3% | 
[2H]C([2H])([2H])C(CCC[C@@H](C)[C@H]1CC[C@H]2/C(=C/C=C3\C[C@@H](O)C[C@H](O)C3=C)CCC[C@]12C)C([2H])([2H])[2H] |  | inactive
CCCCCCCCCCCCCCCC(=O)OC1CCCn2c1nc(C)c(CCN1CCC(c3noc4cc(F)ccc34)CC1)c2=O (stereo not given) |  | inactive
NS(=O)(=O)c1ccc(-n2nc(C(F)(F)F)cc2-c2ccc(F)cc2)cc1 | -21.5% | 
COc1ccc(CCNCC(O)COc2cccc(C)c2)cc1OC (stereo not given) | -23.4% | 
CC1(C)[C@@H]2CC[C@@]1(C)[C@H](OC(=O)CSC#N)C2 |  | inactive

SMILES | activity change, negative = inhibition | outcome
CC(C)(CO)[C@@H](O)C(=O)NCCC(=O)NCCSSCCNC(=O)CCNC(=O)[C@H](O)C(C)(C)CO | -27% | 
CC(C)(C)NC(=O)[C@H]1CC[C@H]2[C@@H]3CC=C4C=C(C(=O)O)CC[C@]4(C)[C@H]3CC[C@]12C |  | inactive
FC(F)OC(Cl)C(F)(F)F (stereo not given) |  | inactive
NC[C@@H]1O[C@H](O[C@H]2[C@H](O)[C@H](O[C@H]3[C@@H](O)[C@H](N)C[C@H](N)[C@H]3O[C@H]3O[C@H](CN)[C@H](O)[C@H](O)[C@H]3N)O[C@@H]2CO)[C@@H](N)[C@@H](O)[C@@H]1O | -20.9% [at 5.34 µM] | 
CCCC(=O)Nc1ncnc2c1ncn2C1O[C@@H]2COP(=O)(O)O[C@H]2[C@H]1OC(=O)CCC (stereo not given in full) | -37.3% | 
CCOc1ccc(CC2NC(=O)CCSSCC(C(=O)N3CCCC3C(=O)NC(CCCN)C(=O)NCC(N)=O)NC(=O)C(CC(N)=O)NC(=O)C(C(C)O)NC(=O)C(C(C)CC)NC2=O)cc1 (stereo not given) ([Mpa]Y(Et)ITNCP[Orn]G-NH2; disulfide 1-6; configuration not given here) | -21.8% | 
C[C@H](NCCc1ccc(O)cc1)[C@H](O)c1ccc(O)cc1 | -7.05% | 
CN(C)CC(=O)O | -12.8% | 
NCCCC(N)C(=O)O (stereo not given) |  | inactive [at 26.4 µM]
C[C@H]1O[C@]2(CS1)CN1CCC2CC1 | -1.9% | 
CC(C)C(=O)OCC(=O)[C@@]12OC(C3CCCCC3)O[C@@H]1C[C@H]1[C@@H]3CCC4=CC(=O)C=C[C@]4(C)[C@H]3[C@@H](O)C[C@@]12C (stereo not given in full) |  | inactive
C[N+](C)(C)CCOP(=O)([O-])OP(=O)(O)OC[C@H]1OC(n2ccc(N)nc2=O)[C@H](O)[C@@H]1O (stereo not given in full) |  | inactive [at 0.573 µM]
NC(=O)[C@@H]1CC[C@@H]2CN1C(=O)N2OS(=O)(=O)O | -7.35% | 
NC(Cc1cc(I)c(Oc2cc(I)c(O)c(I)c2)c(I)c1)C(=O)O (stereo not given) | -9.72% [at 26.4 µM] | 
CC1(C)S[C@@H]2[C@@H](N3C(=O)[C@@H](c4ccccc4)NC3(C)C)C(=O)N2[C@H]1C(=O)O | -23% | 
O=C(O)C1CCc2cc(C3CCCCC3)c(Cl)cc21 (stereo not given) | -24.1% | 
O=C(O)CCSC[C@H]1O[C@@H]2O[C@H]3[C@H](O)[C@@H](O)[C@@H](O[C@H]4[C@H](O)[C@@H](O)[C@@H](O[C@H]5[C@H](O)[C@@H](O)[C@@H](O[C@H]6[C@H](O)[C@@H](O)[C@@H](O[C@H]7[C@H](O)[C@@H](O)[C@@H](O[C@H]8[C@H](O)[C@@H](O)[C@@H](O[C@H]9[C@H](O)[C@@H](O)[C@@H](O[C@H]1[C@H](O)[C@H]2O)O[C@@H]9CSCCC(=O)O)O[C@@H]8CSCCC(=O)O)O[C@@H]7CSCCC(=O)O)O[C@@H]6CSCCC(=O)O)O[C@@H]5CSCCC(=O)O)O[C@@H]4CSCCC(=O)O)O[C@@H]3CSCCC(=O)O | -29% | 
O=S(=O)(O)CCCS(=O)(=O)O | -4.89% | 
CC(=O)O[C@]1(C(C)=O)CC[C@H]2[C@@H]3C[C@H](C)C4=CC(=O)C=C[C@]4(C)[C@@]3(F)[C@@H](O)C[C@@]21C | -6.1% | 
CN(CCCCCCCCCCN(C)C(=O)Oc1cccc([N+](C)(C)C)c1)C(=O)Oc1cccc([N+](C)(C)C)c1 | -27% | 
